The supplement of paper PMC9135407
Structures can show the parent of a compound that is named as a salt. About 620 (11%) of roughly 5,800 compounds showed activity. Only a selection was taken, and actives are over-represented in it overall. A number with no mark means an inactive call.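 How the source made its calls: active = score above a cut-off or among the top three wells of a plate; in these data no inactive exceeds 0.85.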

Tested on: primary human hepatic stellate cells (donor 1)
Assay: scaled lipid accumulation score (0 = DMSO-like, 1 = nortriptyline-like); higher = stronger HSC inactivation (lipid re-accumulation), active = hit call of the paper
Settings: 48 h
[1] = library stock concentration: 10 mM
[2] = library stock concentration: 1 mM
[3] = library stock concentration: 3.33 mM

Structure (SMILES): CN1CCN(CCCN2c3ccccc3Sc3ccc(Cl)cc32)CC1 [Prochlorperazine dimaleate]
- scaled lipid accumulation score: 0.696
- scaled lipid accumulation score [1]: 0.815

Structure (SMILES): OCCN1CCN(CCCN2c3ccccc3Sc3ccc(Cl)cc32)CC1 [Perphenazine]
- scaled lipid accumulation score: 0.75
- scaled lipid accumulation score (library stock concentration: 5 mM): 0.605
- scaled lipid accumulation score [1]: 0.329

Structure (SMILES): CCCCC[C@](C)(O)/C=C/[C@H]1C(=O)C[C@H](O)[C@@H]1C/C=C\CCCC(=O)O [15(S)-15-methyl Prostaglandin D2]
- scaled lipid accumulation score [2]: ≤ 0

Structure (SMILES): COC1CCC(C(=O)c2ccc3nc4c(cc3c2)CCCO4)CC1 (stereo not given)
- scaled lipid accumulation score [1]: ≤ -0.001

Structure (SMILES): NCC(O)c1ccc(O)c(O)c1 (stereo not given)
- scaled lipid accumulation score [1]: ≤ 0

Structure (SMILES): COC(=O)/C=C/c1cccc(N(Cc2ccc(-c3ccc(N(C)C)cc3)cc2)C(=O)C2CCCCC2)c1 [Fexaramine]
- scaled lipid accumulation score [1]: 0.006

Structure (SMILES): CC(NC(=O)Cc1cc(F)cc(F)c1)C(=O)NC1C(=O)N(C)c2ccccc2-c2ccccc21 (stereo not given)
- scaled lipid accumulation score [3]: ≤ 0
- scaled lipid accumulation score [1]: 0.235

Structure (SMILES): N[C@@H](Cc1ccc(O)c(I)c1)C(=O)O [3-Iodo-L-tyrosine]
- scaled lipid accumulation score [1]: ≤ -0.055

Structure (SMILES): CCOC(=O)c1ccnc(C(=O)OCC)c1
- scaled lipid accumulation score [2]: ≤ 0

Structure (SMILES): CC/C=C\C/C=C\C/C=C\CCCCCCCCCC(=O)O [Eicosatrienoic acid (20:3 n-3)]
- scaled lipid accumulation score [2]: 0.075

Structure (SMILES): Nc1nnc(Sc2ncc([N+](=O)[O-])s2)s1
- scaled lipid accumulation score [1]: 0.438

Structure (SMILES): O=c1[nH]nc(Sc2ncc([N+](=O)[O-])s2)n1-c1ccc2c(c1)OCCO2
- scaled lipid accumulation score [1]: 1.25 (active)

Structure (SMILES): O=C1NCCN1c1ncc([N+](=O)[O-])s1 [Niridazole]
- scaled lipid accumulation score: ≤ 0

Structure (SMILES): CCCCC[C@H](O)/C=C/[C@@H]1[C@@H](CCCCCCCO)[C@@H](O)C[C@H]1O [Prostaglandin F1.alpha. Alcohol]
- scaled lipid accumulation score [2]: ≤ 0

Structure (SMILES): CCCCC(=O)Oc1ccccc1C(=O)O [Valeroyl Salicylate]
- scaled lipid accumulation score [2]: ≤ 0

Structure (SMILES): CC[C@H](CO)Nc1nc(NCc2ccc(-c3ccccn3)cc2)c2ncn(C(C)C)c2n1 [CR8, (R)-Isomer]
- scaled lipid accumulation score [3]: ≤ 0

Structure (SMILES): CCOC(=O)c1ncc2[nH]c3cccc(OC(C)C)c3c2c1C
- scaled lipid accumulation score [1]: 0.014

Structure (SMILES): Cc1nc(N=Nc2cc(S(=O)(=O)O)c3cc([N+](=O)[O-])cc(S(=O)(=O)O)c3c2)c(COP(=O)(O)O)c(C=O)c1O [PPNDS tetrasodium]
- scaled lipid accumulation score [1]: 0.229

Structure (SMILES): CCCNCC(O)COc1ccccc1C(=O)CCc1ccccc1 (stereo not given) [Rythmol]
- scaled lipid accumulation score [1]: 0.811

Structure (SMILES): N#Cc1ccccc1OCC(O)CNCCNC(=O)Nc1ccccc1 (stereo not given)
- scaled lipid accumulation score [1]: 0.135

Structure (SMILES): O=C(O)COc1ccc(OCCNC[C@H](O)COc2ccccc2)cc1 [ICI 215,001 hydrochloride]
- scaled lipid accumulation score [1]: 0.013

Structure (SMILES): COCCNC(=O)COc1ccc(OCCNC[C@H](O)COc2ccccc2)cc1 [ZD 7114 hydrochloride]
- scaled lipid accumulation score [1]: 0.134

Structure (SMILES): CCCNCC(O)COc1ccccc1C(=O)CCc1ccccc1 (stereo not given) [Propafenone HCl]
- scaled lipid accumulation score [3]: 0.241
- scaled lipid accumulation score [1]: 0.684

Structure (SMILES): CCCNCC(O)COc1ccccc1C(=O)CCc1ccccc1 (stereo not given) [Propafenone hydrochloride]
- scaled lipid accumulation score: 0.742
- scaled lipid accumulation score (library stock concentration: 5.3 mM): 0.429
- scaled lipid accumulation score [1]: 0.365

Structure (SMILES): CCCNCC(O)COc1ccccc1C(=O)CCc1ccccc1 (stereo not given) [Propafenone]
- scaled lipid accumulation score (library stock concentration: 5.9 mM): 0.566

Structure (SMILES): CCCNCC(O)COc1ccccc1C(=O)CCc1ccccc1.Cl (stereo not given) [Propafenone hydrochloride]
- scaled lipid accumulation score [1]: 0.887 (active)

Structure (SMILES): CC(C)ON(CC(=O)NO)S(=O)(=O)c1ccc(-c2ccccc2)cc1
- scaled lipid accumulation score [2]: ≤ 0

Structure (SMILES): O=C1NN(C(=O)Nc2ccc(Br)cc2)[C@@H](c2ccccc2)[C@@H]1c1ccccc1
- scaled lipid accumulation score [1]: 0.026

Structure (SMILES): COc1cccc(-c2cc(F)ccc2C2Cc3nc(N)nc(C)c3C(=O)N2)n1 (stereo not given)
- scaled lipid accumulation score [3]: 0.806

Structure (SMILES): COc1cccc(-c2cc(F)ccc2[C@H]2Cc3nc(N)nc(C)c3C(=O)N2)n1
- scaled lipid accumulation score [1]: 0.937 (active)

Structure (SMILES): COc1ccc(-c2cc3c(C)nc(N)nc3n([C@H]3CC[C@H](OCCO)CC3)c2=O)cn1
- scaled lipid accumulation score [3]: ≤ 0
- scaled lipid accumulation score [1]: 0.45

Structure (SMILES): Cc1ccsc1C(=CCCN1CCC[C@@H](C(=O)O)C1)c1sccc1C
- scaled lipid accumulation score [1]: ≤ 0

Structure (SMILES): O=C1N[C@@H]2[C@@H](O)[C@@H](O)[C@H](O)[C@@H](CO)N2C1=O [Kifunensine]
- scaled lipid accumulation score [2]: 0.034

Structure (SMILES): CC(CCCCC(=O)Nc1ccc(C(F)(F)F)cc1)NCCc1cnc[nH]1 (stereo not given) [HTMT dimaleate]
- scaled lipid accumulation score [1]: 0.519

Structure (SMILES): NC(=O)CCCSc1nc(N)nc(-c2c(Cl)cc3c4c(cccc24)COC3)n1
- scaled lipid accumulation score [3]: 0.86 (active)
- scaled lipid accumulation score [1]: 0.886 (active)

Structure (SMILES): O=P(O)(O)OC1[C@H](O)[C@H](O)C(O)[C@H](O)[C@H]1O (stereo partly drawn) [D-myo-Inositol-1-phosphate (sodium salt)]
- scaled lipid accumulation score [2]: 0.012
